# Sm TGR block: inhibitors of Schistosoma mansoni thioredoxin glutathione reductase; Q962Y6; purified TGR, DTNB reduction, TNB absorbance 405 nm; Potency, µM (highest dose often 114 µM), inactives show at the highest dose activity change, negative = inhibition, hits mostly inhibitors; 3% of 360,000 active; note: % is set by controls: 0 for no effect and ±100 for the full control effect; nearly all actives have a fitted effect of over 60% in size
#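 First, TGR (20 nM dispensed) and NADPH were mixed with compound. Second, a 15 min room-temperature incubation followed. Third, further NADPH and then DTNB were added to start the reaction. Finally, TNB absorbance was monitored kinetically.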
# Tb PYK inh: inhibitors of Trypanosoma brucei pyruvate kinase. Q57TT1. TbPYK enzyme, Kinase-Glo Plus ATP luminescence, 45 min. Potency, µM (top dose mostly 76.8 µM), without a hit: at the top dose activity, negative = inhibition, hits mostly inhibitors. 0.12% of 410,000 active; note: % is set by controls: 0 for no effect and ±100 for the full control effect; nearly all actives have a fitted effect of over 50% in size
#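 Screened from lowest to highest concentration, compounds were pinned into TbPYK/substrate mixtures, and ADP (130 uM final) was added. Plates sat at room temperature for 45 min prior to Kinase-Glo Plus detection by luminescence.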
# Giardia FBPA inh: inhibitors of Giardia lamblia fructose-1,6-bisphosphate aldolase; A8B2U2; purified Giardia FBPA; Potency, µM (series often up to 59.6 µM), for the others: at the highest dose activity, negative = inhibition, actives largely listed as inhibitors; 0.71% of 290,000 active; note: % is set by controls: 0 for no effect and ±100 for the full control effect; nearly all actives have a fitted effect of over 55% in size
# Target sequence (A8B2U2 whole entry, looked up): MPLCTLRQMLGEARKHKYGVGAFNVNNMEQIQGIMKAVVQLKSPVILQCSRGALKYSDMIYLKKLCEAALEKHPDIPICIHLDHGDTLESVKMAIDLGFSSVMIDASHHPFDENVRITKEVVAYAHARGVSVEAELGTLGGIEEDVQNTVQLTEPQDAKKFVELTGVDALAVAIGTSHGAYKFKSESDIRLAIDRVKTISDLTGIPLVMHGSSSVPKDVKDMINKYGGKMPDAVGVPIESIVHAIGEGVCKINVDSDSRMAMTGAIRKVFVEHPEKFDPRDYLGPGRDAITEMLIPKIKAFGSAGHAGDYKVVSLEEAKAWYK
#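 40 nM FBPA preincubated 10 min at RT with compound (up to 57.5 uM final), then substrate plus GAPDH/TPI/NAD/arsenate coupling and diaphorase/resazurin added. Fluorescence read after 20 min at RT, 525/598 nm.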
# NS1 function inh: influenza NS1 inhibition; AID 2326; Potency, µM (top dose mostly 46.1 µM), for inactives: at the highest dose activity, positive = more growth; 0.4% of 270,000 active; calls by dose curve; note: actives are rising curves; nearly all actives have a fitted effect of over 50% in size
#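 OD600 was taken as the measure of yeast growth restored by compound in an NS1-expressing S. cerevisiae strain. Cells had been washed out of glucose medium and diluted 1:100 into galactose -URA medium, pH 6.0.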
# RE007 growth inh: less growth of the S. pombe RE007 Vpr strain. 0.21% of 360,000 active. Potency, µM (titrated, usually from 92.2 µM), inactives show at the highest dose activity change, negative = less growth, actives largely listed as inhibitors. S. pombe RE007 Vpr strain, BacTiter-Glo ATP luminescence, 24 h; active = well fitted falling curve with a large enough effect; inconclusive = small, poorly fitted or top-dose-only effect; inactive = no such curve, though single readings can be large or run the other way; note: % is set by controls: 0 for no effect and ±100 for the full control effect; nearly all actives have a fitted effect of over 50% in size
#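 Fission yeast strain RE007, carrying one chromosomally integrated HIV-1 vpr copy, was seeded at OD 0.01 in PMG+AL medium with 23 nL pinned compound. After 24 h at 30 °C and 99% humidity, viability was read by BacTiter-Glo luminescence.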
# LmPK inh: blocks Leishmania mexicana pyruvate kinase activity; purified LmPK, Kinase-Glo ATP luminescence, 1 h; Potency, µM (highest dose often 57.5 µM), for the others: top-dose activity change, negative = inhibition, hits mostly inhibitors; Q27686; 0.37% of 290,000 active; note: % is set by controls: 0 for no effect and ±100 for the full control effect
# Target sequence (Q27686 whole entry, looked up): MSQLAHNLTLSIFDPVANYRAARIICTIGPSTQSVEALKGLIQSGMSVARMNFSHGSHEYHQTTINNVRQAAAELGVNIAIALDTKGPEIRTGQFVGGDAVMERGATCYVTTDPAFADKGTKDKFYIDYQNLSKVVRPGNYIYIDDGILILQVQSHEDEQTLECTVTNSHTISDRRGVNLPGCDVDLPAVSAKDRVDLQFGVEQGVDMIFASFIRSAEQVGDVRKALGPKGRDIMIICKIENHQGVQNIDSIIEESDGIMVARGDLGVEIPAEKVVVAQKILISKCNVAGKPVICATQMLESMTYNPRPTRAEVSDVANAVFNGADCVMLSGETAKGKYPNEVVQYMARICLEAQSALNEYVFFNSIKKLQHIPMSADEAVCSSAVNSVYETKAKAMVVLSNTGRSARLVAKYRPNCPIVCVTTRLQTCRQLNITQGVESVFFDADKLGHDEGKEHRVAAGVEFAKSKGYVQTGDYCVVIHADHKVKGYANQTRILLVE
#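 Pyruvate kinase activity monitored as ATP production (luciferase luminescence). Conditions: 0.1 nM enzyme, 0.5 mM PEP, 0.1 mM ADP, 1 h, RT; normalized against uninhibited and no-enzyme wells.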
# * = called active by the depositor; ? = inconclusive; nt = no result given; [ ] = remark or other dose. Hits are enriched below; roughly 3.5% of the tested compounds scored in any of these assays. Unless noted, calls come from the whole dose curve; as a rule, active = well fitted curve in the direction sought with a large enough effect; inconclusive = small, poorly fitted or top-dose-only effect, or another doubt; inactive = no such curve, though single readings can be large; an effect the other way counts as inactive or inconclusive. Potency is the fitted concentration of half-maximal effect.
SMILES,Sm TGR block,Tb PYK inh,Giardia FBPA inh,NS1 function inh,RE007 growth inh,LmPK inh
O=C(Oc1ccc2c(=O)c(Cl)coc2c1)c1cccnc1,31.6µM*,-2.1%,3.9%,-115.6%,-5.8%,0.5%
CC(=O)c1ccc(NC(=S)Nc2cccc3cnccc23)cc1,20µM*,-12.9%,1.99µM*,-45.0%,-28.8%,5.2%
Cc1c(C(=O)Nc2ccc(F)cc2)oc2ccc(S(=O)(=O)N3CCCCCC3)cc12,-3.2%,-6.6%,nt,nt,nt,nt
Fc1ccc(N2CCN(c3ncnc4[nH]ncc34)CC2)cc1,0.2%,0.4%,nt,nt,nt,nt
C/C=C\C=C/C(=O)Nc1cccc(C2=NOC3(C2)C[C@@H](C(N)=O)N(C(=O)[C@H]2CCC(=O)N2)C3)c1 (stereo partly drawn),3.55µM*,-12.7%,-0.2%,2.3%,0.4%,-3.7%
O=C(N/N=C/c1ccc(Br)s1)c1ccco1,1.1%,-2.0%,2.8%,-5.5%,-20.2%,-4.1%
S=c1[nH]nc(-c2ccccc2Cl)n1/N=C/C=C/c1ccco1,20µM*,?,-10.0%,?,2.0%,-3.7%
O=C(c1cc(Cc2n[nH]c(=O)c3ccccc23)ccc1F)N1CCN(C(=O)C2CC2)CC1,nt,4.1%,nt,nt,nt,nt
COc1ccc(/C=N/n2c(-c3n[nH]c4c3CCC4)n[nH]c2=S)cc1OC,-0.3%,?,-9.4%,?,11.5%,-8.2%
CN(C)CCC(=O)c1ccc2c(c1)OCO2,0.631µM*,-11.7%,-2.4%,-216.9%,11.2µM*,0.7%
CC1=NNC(=O)C1C(c1ccc(Cl)cc1)C(C#N)C#N (stereo not drawn),11.2µM*,-3.5%,-3.9%,-4.6%,-21.5%,-0.7%
CC(NC(=O)Nc1ccc([N+](=O)[O-])cc1)C(c1ccccc1)N1CCOCC1 (stereo not drawn),28.2µM*,-3.4%,-16.0%,nt,5.4%,5.5%
CS(=O)(=O)N1N=C(c2ccco2)CC1c1ccc(Br)cc1 (stereo not drawn),?,1.7%,6.4%,0.9%,7.3%,-1.3%
COc1ccccc1CN1COc2ccc3c(oc(=O)c4ccccc43)c2C1,0.7%,-0.9%,nt,nt,nt,nt
O=[N+]([O-])c1cc(CN2CCCC2)c2cccnc2c1O,-28.7%,1.6%,17.7µM*,?,-9.3%,-0.5%
O=C(Nc1nnc(S(=O)(=O)N2CCCc3ccccc32)s1)c1cccc(Cl)c1,9.5%,-2.1%,nt,nt,nt,nt
O=C1CN(C(=O)c2ccc(S(=O)(=O)N3CCCCC3)cc2)C(c2ccc(F)cc2)c2cc(Br)ccc2N1 (stereo not drawn),-27.1%,-1.6%,nt,nt,nt,nt
CCc1ccccc1N1C(=O)CC(Sc2nccc(C)n2)C1=O (stereo not drawn),39.8µM*,4.6%,-8.2%,27.1%,1.8%,-2.5%
CC#CCc1cc2ccccc2c(=O)o1,3.98µM*,-2.7%,6.2%,4.6%,11.7%,0.0%
Cc1cccc(C(=O)NC(=O)Nc2ccc(-n3nc(C(F)(F)F)cc3C(F)(F)F)cc2)c1,0.5%,-11.7%,nt,nt,nt,nt
CCCC[C@H](NC(=O)[C@H](CO)NC(=O)[C@H](Cc1ccc(O)cc1)NC(=O)[C@H](CO)NC(C)=O)C(=O)N[C@@H](CCC(=O)O)C(=O)N[C@@H](Cc1cnc[nH]1)C(=O)N[C@H](Cc1ccccc1)C(=O)N[C@@H](CCCNC(=N)N)C(=O)N[C@@H](Cc1c[nH]c2ccccc12)C(=O)NCC(=O)N[C@@H](CCCCN)C(=O)N1CCC[C@H]1C(=O)N[C@H](C(N)=O)C(C)C,nt,nt,1.3%,nt,nt,nt
CC(C)COC(=O)N1C(COCc2ccccc2)CCC=CS1(=O)=O (stereo not drawn),nt,nt,-0.2%,nt,nt,nt
COc1ccc2nc(/N=C\N(C)C)sc2c1,-28.3%,-10.8%,?,-3.7%,-8.4%,-12.0%
O=C(Nc1ccc(-n2nncc2-c2ccco2)cc1)c1cc2ccccc2oc1=O,-3.4%,-9.7%,0.7%,5.01µM*,6.5%,2.8%
O=[N+]([O-])c1ccc2c(c1)Cc1cc(F)ccc1-2,nt,-3.9%,nt,nt,-17.9%,nt
SMILES,Sm TGR block,Tb PYK inh,Giardia FBPA inh,NS1 function inh,RE007 growth inh,LmPK inh
CCCS(=O)(=O)N1CC(=O)N(c2ccc(Cl)cc2)C(C)(C(=O)NC2CCCC2)C1 (stereo not drawn),3.3%,5.3%[15.4 µM],nt,nt,nt,nt
O=C1CC(N2CCCCCC2)C(=O)N1c1ccc(F)cc1 (stereo not drawn),10µM*,-4.4%,2.5%,-2.9%,10µM*,-0.2%
CCCCN(C)C(=O)CSc1nc2ccccc2nc1Cc1ccc(C)cc1,-3.4%,-3.0%,nt,nt,nt,nt
CCc1cc(=S)n2c([nH]c3ccccc32)c1C#N,1.58µM*,?,3.0%,nt,-5.7%,-9.2%
COc1ccc(N2CCN(S(=O)(=O)CCNC(=O)c3ccc(C(F)(F)F)cc3)CC2)cc1,-3.0%,5.5%,nt,nt,nt,nt
CC(C)(C)NC(=O)C(c1ccncc1)N(Cc1ccco1)C(=O)c1ccc(-c2ccccc2)[nH]1 (stereo not drawn),10µM*,-8.3%,-16.1%,4.1%,-9.3%,5.3%
C/C(=N\Nc1ccccc1)c1c(O)n(-c2ccccc2)c(=O)[nH]c1=O,-4.2%,4.4%,1.1%,4.0%,119.6%,7.1%
COc1ccc(NC(=O)C=C(C)C)cc1Cl,-3.8%,-12.1%,-2.7%,-53.4%,-26.4%,15.8µM*
COc1ccc(OC)c(-n2c(-c3ccc(C)cc3)n[nH]c2=S)c1,-4.3%,?,2.3%,-9.5%,-1.0%,2.51µM*
Cc1ccc(NC(=O)NCCOCCn2c(=O)oc3ccccc32)cc1C,2.6%,-6.9%,nt,nt,nt,nt
Cc1c(Cl)cccc1N=Cc1ccc([N+](=O)[O-])s1,39.8µM*,-20.1%,-0.5%,-140.3%,15.8µM*,-1.9%
O=C(CN1CCN(S(=O)(=O)c2cc(C(F)(F)F)ccc2Cl)CC1)N1CCc2ccccc2C1,39.8µM*,3.9%,nt,nt,-11.2%,nt
CCC(=O)N1CCN(c2ccc(NC(=O)c3ccc([N+](=O)[O-])o3)cc2)CC1,28.2µM*,-2.6%,-18.8%,-0.7%,-27.6%,-2.5%
O=C(NC(=C(Cl)Cl)S(=O)(=O)c1ccc(Cl)cc1)c1ccccc1,3.55µM*,2.4%,1.1%,-4.8%,-4.0%,10.8%
COc1cccc(CN2C(=O)c3ccccc3Sc3ccc(C(=O)OCc4ccco4)cc32)c1,-11.3%,0.2%,nt,nt,nt,nt
O=C(COC(=O)c1c2c(nc3ccccc13)/C(=C/c1ccco1)CC2)NC1CCCC1,5.01µM*,-12.0%,?,22.9%,-10.8%,-1.0%
Cc1ccc(-c2nc(CS(=O)CC(=O)NCc3ccco3)c(C)o2)cc1 (stereo not drawn),50.1µM*,-9.6%,3.2%,?,-8.5%,4.5%
O=C(Nc1ccccc1)C(=O)Nc1cccnc1,5.9%,-16.2%,6.7%,-1.9%,-19.3%,14.1µM*
O=c1c2ccccc2nc(SCc2ccccc2)n1Cc1ccco1,28.2µM*,-0.3%,5.0%,-13.8%,5.8%,2.1%
CCOc1ccc(-c2nc(Cn3c(=O)cc(-c4ccccc4)c4c(C)nn(C)c43)c(C)o2)cc1OC,6.2%,1.2%,nt,nt,nt,nt
CN(O)/C=C/C(=O)c1ccc(Br)cc1,8.91µM*,-4.6%,-1.9%,nt,-0.4%,0.1%

# Compound activity as filed in PubChem BioAssay.
